Source: PubChem BioAssay AID1159580 (chemical genetic matrix, 2015)
Out of some 5,500 compounds screened, about 2,000 (36%) were called active. Not shown: some 18% with an inconclusive outcome. No stated cut-off is given here; in the data, active means normalized growth mostly below about 0.91 (no sharp cut-off); inconclusive means no clear call, values can overlap the other calls; inactive means mostly above about 0.92. The list shows a part of the results.

Experiment: chemical genetic growth profiling, strain panel (AID 1159580);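 further: tested at 20 µM; growth read once vehicle control cultures reached saturation at 30 °C; 1 = growth at the plate median or of vehicle wells; lower values mean less growth of the strain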
Details: growth OD
[1] = S. cerevisiae deletion strains, locus YAL013W, strain DEP1, hits give low values
[2] = S. cerevisiae deletion strains, locus YBR229C, strain ROT2, hits give low values
[3] = S. cerevisiae deletion strains, locus YDL101C, strain DUN1, hits give low values
[4] = S. cerevisiae deletion strains, locus YDR150W, strain NUM1, hits give low values
[5] = S. cerevisiae deletion strains, locus YEL061C, strain CIN8, hits give low values
[6] = S. cerevisiae deletion strains, locus YGR078C, strain PAC10, hits give low values
[7] = S. cerevisiae deletion strains, locus YHR030C, strain SLT2, hits give low values
[8] = S. cerevisiae deletion strains, locus YHR087W, strain rtc3, hits give low values
[9] = S. cerevisiae deletion strains, locus YJR043C, strain POL32, hits give low values
[10] = S. cerevisiae deletion strains, locus YJR075W, strain HOC1, hits give low values
[11] = S. cerevisiae deletion strains, locus YLR039C, strain RIC1, hits give low values
[12] = S. cerevisiae deletion strains, locus YLR058C, strain SHM2 (second series), hits give low values
[13] = S. cerevisiae deletion strains, locus YLR085C, strain ARP6, hits give low values
[14] = S. cerevisiae deletion strains, locus YLR262C, strain YPT6, hits give low values
[15] = S. cerevisiae deletion strains, locus YML094W, strain GIM5, hits give low values
[16] = S. cerevisiae deletion strains, locus YMR219W, strain ESC1, hits give low values
[17] = S. cerevisiae deletion strains, locus YMR263W, strain SAP30, hits give low values
[18] = S. cerevisiae deletion strains, locus YNL153C, strain GIM3, hits give low values
[19] = S. cerevisiae deletion strains, locus YNL298W, strain CLA4 (second series), hits give low values
[20] = S. cerevisiae deletion strains, locus YNL322C, strain KRE1, hits give low values
[21] = S. cerevisiae deletion strains, locus YNR030W, strain Alg12, hits give low values
[22] = S. cerevisiae deletion strains, locus YPL055C, strain LGE1, hits give low values
[23] = S. cerevisiae deletion strains, locus YPL241C, strain CIN2, hits give low values
[24] = S. cerevisiae deletion strains, locus YPR135W, strain CTF4, hits give low values
[25] = S. cerevisiae strains, strain wild type, hits give low values

Measured: normalized growth

COc1ccc(CN(Cc2ccc(OC)cc2)C(=O)c2cccs2)cc1
inactive: [1] 0.976 | [2] 0.974 | S. cerevisiae deletion strains, locus YCL061C, strain MRC1, hits give low values 1.01 | [3] 0.969 | S. cerevisiae deletion strains, locus YDL134C, strain PPH21, hits give low values 0.974 | [4] 0.98 | [5] 0.974 | [6] 1 | S. cerevisiae deletion strains, locus YGR229C, strain SMI1, hits give low values 0.976 | [7] 0.971 | [8] 0.959 | [9] 0.994 | [10] 0.976 | [11] 0.92 | [12] 0.99 | [13] 0.97 | [14] 0.925 | [15] 0.953 | [16] 0.992 | [17] 1.01 | S. cerevisiae deletion strains, locus YMR307W, strain GAS1, hits give low values 0.812 | S. cerevisiae deletion strains, locus YNL128W, strain TEP1, hits give low values 0.973 | [18] 0.993 | [19] 0.973 | [20] 0.994 | [21] 0.931 | S. cerevisiae deletion strains, locus YOL006C, strain TOP1, hits give low values 0.95 | [22] 0.945 | [23] 0.995 | [24] 0.952 | [25] 0.976

Cc1ccc(-n2nc(-c3ccc(OC(F)(F)F)cc3)cc2NC(=O)Nc2ccc(OC(F)(F)F)cc2)cc1C
inactive: [1] 1 | [2] 1.02 | [3] 1.01 | [4] 1.02 | [5] 1.01 | [6] 1.04 | [7] 1.09 | [8] 1.01 | [9] 1.02 | [10] 1.03 | S. cerevisiae deletion strains, locus YKL190W, strain CNB1, hits give low values 1.02 | [11] 1.08 | [12] 1.02 | [13] 1.17 | [14] 1.05 | [15] 1.02 | [16] 1.02 | [17] 1.05 | [18] 0.996 | [19] 1.05 | [20] 1 | [21] 1.01 | [22] 1.06 | [23] 1.08 | [24] 0.996 | [25] 1.02

Nc1cc(-c2ccc(OC(F)(F)F)cc2)nn1-c1ccc(Cl)c(Cl)c1
active: S. cerevisiae deletion strains, locus YDL214C, strain PRR2, hits give low values 0.565 | S. cerevisiae deletion strains, locus YDR477W, strain SNF1, hits give low values 0.487 | S. cerevisiae deletion strains, locus YER123W, strain YCK3, hits give low values 0.249 | S. cerevisiae deletion strains, locus YER133W, strain GLC7, hits give low values 0.577 | S. cerevisiae deletion strains, locus YFR019W, strain FAB1, hits give low values 0.574 | S. cerevisiae deletion strains, locus YGR040W, strain KSS1, hits give low values 0.488 | S. cerevisiae deletion strains, locus YGR052W, strain FMP48, hits give low values 0.446 | S. cerevisiae deletion strains, locus YGR092W, strain DBF2, hits give low values 0.388 | [7] 0.317 | S. cerevisiae deletion strains, locus YHR079C, strain IRE1, hits give low values 0.448 | S. cerevisiae deletion strains, locus YHR082C, strain KSP1, hits give low values 0.521 | S. cerevisiae deletion strains, locus YJL095W, strain BCK1, hits give low values 0.254 | S. cerevisiae deletion strains, locus YJL157C, strain FAR1, hits give low values 0.706 | S. cerevisiae deletion strains, locus YJR066W, strain TOR1 (second series), hits give low values 0.589 | S. cerevisiae deletion strains, locus YKL048C, strain ELM1, hits give low values 0.752 | S. cerevisiae deletion strains, locus YKL067W, strain YNK1, hits give low values 0.597 | S. cerevisiae deletion strains, locus YKL101W, strain HSL1, hits give low values 0.268 | S. cerevisiae deletion strains, locus YKL203C, strain TOR2, hits give low values 0.454 | S. cerevisiae deletion strains, locus YLR113W, strain HOG1, hits give low values 0.317 | S. cerevisiae deletion strains, locus YLR133W, strain CKI1, hits give low values 0.644 | S. cerevisiae deletion strains, locus YML070W, strain DAK1, hits give low values 0.439 | S. cerevisiae deletion strains, locus YMR205C, strain PFK2 (second series), hits give low values 0.605 | S. cerevisiae deletion strains, locus YNL020C, strain ARK1, hits give low values 0.53 | S. cerevisiae deletion strains, locus YNL183C, strain NPR1, hits give low values 0.378 | S. cerevisiae deletion strains, locus YNL307C, strain MCK1 (second series), hits give low values 0.335 | S. cerevisiae deletion strains, locus YOL136C, strain PFK27, hits give low values 0.672 | S. cerevisiae deletion strains, locus YOR061W, strain CKA2, hits give low values 0.355 | S. cerevisiae deletion strains, locus YOR119C, strain RIO1, hits give low values 0.528 | S. cerevisiae deletion strains, locus YOR231W, strain MKK1, hits give low values 0.349 | S. cerevisiae deletion strains, locus YPL031C, strain PHO85, hits give low values 0.29 | S. cerevisiae deletion strains, locus YPL153C, strain RAD53, hits give low values 0.193 | S. cerevisiae deletion strains, locus YPL204W, strain HRR25, hits give low values 0.285 | S. cerevisiae deletion strains, locus YPL256C, strain CLN2, hits give low values 0.604 | S. cerevisiae deletion strains, locus YPR106W, strain ISR1, hits give low values 0.643
inactive: S. cerevisiae deletion strains, locus YAR019C, strain CDC15, hits give low values 0.979 | S. cerevisiae deletion strains, locus YBL105C, strain PKC1, hits give low values 1.01 | S. cerevisiae deletion strains, locus YBR135W, strain CKS1, hits give low values 0.981 | S. cerevisiae deletion strains, locus YBR136W, strain MEC1, hits give low values 1.02 | S. cerevisiae deletion strains, locus YBR160W, strain CDC28, hits give low values 0.983 | S. cerevisiae deletion strains, locus YDL017W, strain CDC7, hits give low values 0.994 | S. cerevisiae deletion strains, locus YDL028C, strain MPS1, hits give low values 1.01 | [3] 1 | S. cerevisiae deletion strains, locus YDL108W, strain KIN28, hits give low values 1.01 | S. cerevisiae deletion strains, locus YDL132W, strain cdc53, hits give low values 0.971 | S. cerevisiae deletion strains, locus YDR052C, strain DBF4, hits give low values 0.985 | S. cerevisiae deletion strains, locus YDR054C, strain cdc34, hits give low values 0.904 | S. cerevisiae deletion strains, locus YDR226W, strain ADK1, hits give low values 0.983 | S. cerevisiae deletion strains, locus YFL009W, strain cdc4, hits give low values 1.01 | S. cerevisiae deletion strains, locus YFL029C, strain CAK1, hits give low values 0.969 | S. cerevisiae deletion strains, locus YFR003C, strain YPI1, hits give low values 1 | S. cerevisiae deletion strains, locus YFR028C, strain CDC14, hits give low values 1 | S. cerevisiae deletion strains, locus YHR205W, strain SCH9, hits give low values 0.635 | S. cerevisiae deletion strains, locus YIL147C, strain SLN1, hits give low values 1 | S. cerevisiae deletion strains, locus YJR016C, strain ILV3, hits give low values 1 | S. cerevisiae deletion strains, locus YJR066W, strain TOR1, hits give low values 0.669 | S. cerevisiae deletion strains, locus YKL193C, strain SDS22, hits give low values 0.982 | S. cerevisiae deletion strains, locus YLR403W, strain SFP1, hits give low values 0.676 | S. cerevisiae deletion strains, locus YMR001C, strain CDC5, hits give low values 0.999 | S. cerevisiae deletion strains, locus YMR277W, strain FCP1, hits give low values 0.993 | S. cerevisiae deletion strains, locus YNL006W, strain LST8, hits give low values 1 | S. cerevisiae deletion strains, locus YNL161W, strain CBK1, hits give low values 0.992 | S. cerevisiae deletion strains, locus YNL207W, strain RIO2, hits give low values 0.989 | S. cerevisiae deletion strains, locus YNL222W, strain SSU72, hits give low values 0.99 | S. cerevisiae deletion strains, locus YOL078W, strain AVO1, hits give low values 1 | S. cerevisiae deletion strains, locus YOR329C, strain SCD5, hits give low values 1.01 | S. cerevisiae deletion strains, locus YPL209C, strain IPL1, hits give low values 0.966 | S. cerevisiae deletion strains, locus YPR025C, strain CCL1, hits give low values 0.975 | S. cerevisiae deletion strains, strain TSCII, hits give low values 1.01
